From PubChem BioAssay come the findings set out here.

A short description of assay [1]: antimalarial activity against Dd2 strain (AID 2302;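 active = growth inhibition above 50% at the single 2 µM test dose, taken to imply half-maximal potency below 2 µM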;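 note: 0% = DMSO untreated growth and 100% = chloroquine plus artemisinin killed control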). The following applies: P. falciparum Dd2 in RBCs, LDH growth readout, 72 h; at 2 µM; hits give high values.
Assay [2] in a line: human hepatoma cell viability loss – ATP luminescence, cytotoxicity control for P. falciparum antimalarial project, primary screen (AID 2303;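 active = inhibition above 50%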;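 note: 0% = DMSO wells and 100% = digitonin-killed cells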). The following applies: HepG2 viability, 24-48 h, at 10 µM, hits give high values.
Assay [3] deals with L-lactate dehydrogenase (Plasmodium falciparum (isolate CDC / Honduras)) (UniProt Q27743). In words: PfLDH activity inhibition – cell lysate, 3D7 strain, counter-screen for P. falciparum growth inhibition project (AID 2304).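 Note: 0% = vehicle and 100% = reference inhibitor.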 The following applies: P. falciparum 3D7 crude extract, LDH APAD/NBT absorbance; at 2 µM; hits give high values.
Sequence of L-lactate dehydrogenase (Plasmodium falciparum (isolate CDC / Honduras)) (Q27743 whole entry, looked up): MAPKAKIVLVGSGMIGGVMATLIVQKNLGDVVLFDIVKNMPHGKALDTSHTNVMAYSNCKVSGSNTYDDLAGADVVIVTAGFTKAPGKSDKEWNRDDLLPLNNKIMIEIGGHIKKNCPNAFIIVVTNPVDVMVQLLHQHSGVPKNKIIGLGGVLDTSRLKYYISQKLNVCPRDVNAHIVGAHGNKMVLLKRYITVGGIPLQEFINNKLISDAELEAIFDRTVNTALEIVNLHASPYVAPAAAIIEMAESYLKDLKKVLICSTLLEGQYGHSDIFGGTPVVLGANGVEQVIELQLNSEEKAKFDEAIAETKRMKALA
Assay [4] can be described thus: inhibition of 3D7 malaria parasite growth – strain 3D7 (AID 2306).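 Note: 0% = DMSO wells and 100% = chloroquine plus artemisinin control wells.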 The following applies: P. falciparum 3D7 erythrocytic growth, LDH absorbance, 72 h; at 2 µM; hits give high values.
Assay [5] addresses Calcium-dependent protein kinase 1 (Plasmodium falciparum (isolate 3D7)) (UniProt P62344). Nature of the assay: PfCDPK1 kinase inhibitors, biochemical, TCAMS library (AID 1159585; cut-off not given, nearly all actives have IC50 up to about 0.98 µM;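 note: inhibitors leave more ATP so luminescence rises with inhibition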). The following applies: recombinant PfCDPK1, Kinase-Glo ATP depletion luminescence. (Kinase-Glo measures the ATP left after a reaction by luminescence.)
Assay [6] concerns the target Plasmodium falciparum protein kinase 6 (PK6, PF3D7_1337100) (UniProt Q8IDW1). In words: PfPK6 kinase inhibitors, biochemical, TCAMS library (AID 1159586). The following applies: recombinant PfPK6, Kinase-Glo ATP depletion luminescence.
For assay [7], the target named is Protein kinase 7 (PK7), Plasmodium falciparum 3D7 (PF3D7_0213400) (UniProt Q7YTF7). In words: inhibition of Plasmodium PK7 catalytic activity – biochemical, TCAMS antimalarial set, Kinase-Glo luminescence (AID 1159587). The settings on record: recombinant PfPK7, Kinase-Glo ATP depletion luminescence.
Sequence of Protein kinase 7 (PK7), Plasmodium falciparum 3D7 (PF3D7_0213400) (Q7YTF7 1-343): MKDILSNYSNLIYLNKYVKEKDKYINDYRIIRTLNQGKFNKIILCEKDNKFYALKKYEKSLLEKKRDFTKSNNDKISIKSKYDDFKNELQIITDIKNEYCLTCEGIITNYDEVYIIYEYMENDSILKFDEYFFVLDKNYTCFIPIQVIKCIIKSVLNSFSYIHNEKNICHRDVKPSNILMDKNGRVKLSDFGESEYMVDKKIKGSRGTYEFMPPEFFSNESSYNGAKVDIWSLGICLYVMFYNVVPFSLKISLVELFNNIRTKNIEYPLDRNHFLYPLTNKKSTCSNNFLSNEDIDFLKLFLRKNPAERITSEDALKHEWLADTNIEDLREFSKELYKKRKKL
For assay [8], the target named is Calcium-dependent protein kinase 4 (Plasmodium falciparum (isolate 3D7)) (UniProt Q8IBS5). Nature of the assay: PfCDPK4 kinase inhibitors, biochemical, TCAMS library (AID 1159588; cut-off not given, nearly all actives have IC50 up to about 0.91 µM). The settings on record: recombinant PfCDPK4, Kinase-Glo ATP depletion luminescence.
Sequence of Calcium-dependent protein kinase 4 (Plasmodium falciparum (isolate 3D7)) (Q8IBS5 whole entry, looked up): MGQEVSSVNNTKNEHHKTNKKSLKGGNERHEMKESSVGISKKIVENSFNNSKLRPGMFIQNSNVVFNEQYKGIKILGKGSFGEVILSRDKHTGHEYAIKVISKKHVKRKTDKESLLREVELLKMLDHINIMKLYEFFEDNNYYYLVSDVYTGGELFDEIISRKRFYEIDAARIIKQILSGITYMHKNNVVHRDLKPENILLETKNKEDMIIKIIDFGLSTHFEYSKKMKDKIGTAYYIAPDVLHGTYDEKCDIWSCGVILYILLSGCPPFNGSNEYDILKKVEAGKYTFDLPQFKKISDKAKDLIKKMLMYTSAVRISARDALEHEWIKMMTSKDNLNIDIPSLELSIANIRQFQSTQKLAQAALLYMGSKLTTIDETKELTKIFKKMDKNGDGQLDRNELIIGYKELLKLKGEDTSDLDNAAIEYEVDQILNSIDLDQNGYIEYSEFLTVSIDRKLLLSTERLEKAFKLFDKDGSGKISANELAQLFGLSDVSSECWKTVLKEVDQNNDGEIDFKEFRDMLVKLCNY

A number with no mark means an inactive call. For some of these results: Potency and affinity values are given separately. Active and inactive are the calls of the source. Unless noted, the rule behind the calls is not given here.

Sequence of Calcium-dependent protein kinase 1 (Plasmodium falciparum (isolate 3D7)) (P62344 whole entry, looked up): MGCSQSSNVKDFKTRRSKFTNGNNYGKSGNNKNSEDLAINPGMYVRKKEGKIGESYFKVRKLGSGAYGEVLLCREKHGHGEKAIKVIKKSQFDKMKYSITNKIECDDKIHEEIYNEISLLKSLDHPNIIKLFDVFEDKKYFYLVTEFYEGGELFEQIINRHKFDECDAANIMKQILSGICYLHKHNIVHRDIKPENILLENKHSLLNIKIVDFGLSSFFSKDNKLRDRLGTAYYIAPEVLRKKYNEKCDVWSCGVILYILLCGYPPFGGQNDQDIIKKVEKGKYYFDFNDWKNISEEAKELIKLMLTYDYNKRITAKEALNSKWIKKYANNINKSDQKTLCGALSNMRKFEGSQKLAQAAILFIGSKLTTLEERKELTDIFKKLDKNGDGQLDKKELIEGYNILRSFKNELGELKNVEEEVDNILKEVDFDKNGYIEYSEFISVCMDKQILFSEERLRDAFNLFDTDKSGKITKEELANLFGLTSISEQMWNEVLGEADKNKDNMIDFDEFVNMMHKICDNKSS
Sequence of Plasmodium falciparum protein kinase 6 (PK6, PF3D7_1337100) (Q8IDW1 1-305): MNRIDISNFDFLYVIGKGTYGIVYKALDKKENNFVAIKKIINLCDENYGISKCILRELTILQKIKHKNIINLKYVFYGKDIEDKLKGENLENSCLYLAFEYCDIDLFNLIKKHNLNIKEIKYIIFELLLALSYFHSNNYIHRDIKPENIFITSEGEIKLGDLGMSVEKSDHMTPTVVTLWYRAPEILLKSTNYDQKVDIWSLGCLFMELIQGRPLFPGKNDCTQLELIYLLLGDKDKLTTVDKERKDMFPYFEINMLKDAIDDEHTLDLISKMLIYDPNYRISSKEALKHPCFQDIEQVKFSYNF

By inhibition is commonly meant the change of the read-out against control, counted positive when it falls. As to `CC(C)(C)c1ccc(CN2CCCCC(NC(=O)c3cc(-c4ccccc4F)cs3)C2)cc1` (stereo not given), the growth inhibition in assay [1] is 99% (active); in assay [4], 101% (active). Moreover, the inhibition is 6% in assay [2] and 3% in assay [3]. The outcome in assay [5], in assay [6], in assay [7] and in assay [8] was inactive.
Consider `CCCCCCN1CCC(NCc2ccc(OCCN3CCCC3)cc2)CC1`, for which the growth inhibition in assay [1] is 93% (active); in assay [4], 101% (active). In addition, the inhibition in assay [2] was 23%; in assay [3], 0%. In addition, the result in assay [5], in assay [6], in assay [7] and in assay [8] was inactive.
On to `Fc1cccc(COc2ccc(Nc3ncnc4cc(/C=C/[C@@H]5CCCN5)sc34)cc2Cl)c1`, for which the growth inhibition is 56% (active) in assay [1] and 100% (active) in assay [4]. Further, the inhibition was 17% in assay [2] and -7% in assay [3]. Further, the outcome in assay [5], in assay [6], in assay [7] and in assay [8] was inactive.
As to `O=C(C=Cc1ccc(Cl)c(Cl)c1)NCCCCCN1CCC(CCCNS(=O)(=O)c2ccc(F)cc2)CC1`, the growth inhibition is 20% in assay [1] and 93% (active) in assay [4]. Besides, the inhibition in assay [2] is 52% (active); in assay [3], 4%. The result in assay [5], in assay [6], in assay [7] and in assay [8] was inactive.
Take `O=C(CC1CCCC1)N(Cc1ccc(-c2ccc(CNC3Cc4ccccc4C3)cc2)cc1)CC1CCCCN1` (stereo not given): the growth inhibition in assay [1] was 86% (active); in assay [4] it was 88% (active). The inhibition in assay [2] was 41%; in assay [3], -3%. The result in assay [5], in assay [6], in assay [7] and in assay [8] was inactive.
As to `Nc1cc(C=Cc2ccc([N+](=O)[O-])s2)nc2ccccc12`, the growth inhibition in assay [1] is 48%; in assay [4] it was 98% (active). Also, the figures for the inhibition in assay [2] and in assay [3] were 89% (active) and -7%, respectively. Also, the outcome in assay [5], in assay [6], in assay [7] and in assay [8] was inactive.
With `c1ccc(COc2ccc(Nc3ncnc4cnc(-c5ccc(CN6CCCCC6)o5)cc34)cc2)cc1`, the growth inhibition was 13% in assay [1] and 90% (active) in assay [4]. For the same compound, the inhibition was -14% in assay [2] and -5% in assay [3]. Further, the outcome in assay [5], in assay [6], in assay [7] and in assay [8] was inactive.
With `CC(=O)N(C)c1cccc(C(=O)Nc2cccc(-c3ccc(-c4nc5ccc(C(F)(F)F)cc5[nH]4)cc3)c2)c1`, the growth inhibition was 31% in assay [1] and 90% (active) in assay [4]. The inhibition was 63% (active) in assay [2] and -2% in assay [3]. For the same compound, the result in assay [5], in assay [6], in assay [7] and in assay [8] was inactive.
On to `CC1(C)N=C(N)N=C(N)N1c1cccc(C(F)(F)F)c1`, for which the growth inhibition in assay [1] was 68% (active); in assay [4], 95% (active). Further, the inhibition in assay [2] is 60% (active); in assay [3], 0%. Also, the result in assay [5], in assay [6], in assay [7] and in assay [8] was inactive.
In the case of `Cc1[nH]c(C)c(-c2ccc(Oc3ccc(OC(F)(F)F)cc3)cc2)c(=O)c1I`, the values for the growth inhibition in assay [1] and in assay [4] were 96% (active) and 95% (active), respectively. The inhibition is 3% in assay [2] and -3% in assay [3]. The result in assay [5], in assay [6], in assay [7] and in assay [8] was inactive.
For `COc1cc(C(=O)NC2CC(C)(C)N(C)C(C)(C)C2)ccc1-c1nc2cc(Cl)c(Cl)cc2[nH]1`, the growth inhibition was 99% (active) in assay [1] and 100% (active) in assay [4]. Further, the inhibition was 69% (active) in assay [2] and 5% in assay [3]. Further, the outcome in assay [5], in assay [6], in assay [7] and in assay [8] was inactive.
For the compound `O=C(NCc1cccc(F)c1)Nc1cccc(-c2cccc(-c3nc4ccc(C(F)(F)F)cc4[nH]3)c2)c1`, the growth inhibition in assay [1] was 32%; in assay [4], 93% (active). The inhibition in assay [2] is 55% (active); in assay [3], -7%. The outcome in assay [5], in assay [6], in assay [7] and in assay [8] was inactive.
With `O=C(Cn1c(CCc2cccc(F)c2F)nc(=O)c2ccccc21)N(CCN1CCCC1)Cc1ccc(-c2ccc(C(F)(F)F)cc2)cc1`, the results for the growth inhibition in assay [1] and in assay [4] were 37% and 101% (active), respectively. The inhibition in assay [2] is 63% (active); in assay [3], -1%. Moreover, the result in assay [5], in assay [6], in assay [7] and in assay [8] was inactive.
In the case of `CCN(CC)CCN(Cc1ccc(-c2ccc(C(F)(F)F)cc2)cc1)C(=O)Cn1c(CCc2ccc(F)c(F)c2F)nc(=O)c2ccc(F)cc21`, the growth inhibition in assay [1] was 46%; in assay [4], 98% (active). For the same compound, the figures for the inhibition in assay [2] and in assay [3] were 19% and -1%, respectively. Besides, the outcome in assay [5], in assay [6], in assay [7] and in assay [8] was inactive.
For `O=C(Nc1cccc(C(F)(F)F)c1)c1ccc(S(=O)(=O)NC2CCN(CC3CCCCC3)CC2)cc1`, the results for the growth inhibition in assay [1] and in assay [4] were -3% and 83% (active), respectively. The inhibition in assay [2] was 25%; in assay [3], 0%. Further, the result in assay [5], in assay [6], in assay [7] and in assay [8] was inactive.
Regarding `O=C(Nc1cccc(CN2CCCN(Cc3ccc(O)cc3)CC2)c1)c1ccc2ccccc2c1`, the growth inhibition is 78% (active) in assay [1] and 101% (active) in assay [4]. Also, the inhibition in assay [2] is 20%; in assay [3], 1%. The result in assay [5], in assay [6], in assay [7] and in assay [8] was inactive.
Take `Cc1ccc(S(=O)(=O)n2nccc2-c2c(-c3ccc(Cl)cc3)noc2C)cc1`: the growth inhibition in assay [1] and in assay [4] was 97% (active) each time. Further, the values for the inhibition in assay [2] and in assay [3] were -1% and -2%, respectively. Further, the result in assay [5], in assay [6], in assay [7] and in assay [8] was inactive.
Consider `O=C(NCc1ccc(F)cc1)c1ccc(N2CCN(c3ccncc3)CC2)cn1`, for which the growth inhibition is 81% (active) in assay [1] and 98% (active) in assay [4]. Also, the inhibition was 7% in assay [2] and -2% in assay [3]. For the same compound, the outcome in assay [5], in assay [6], in assay [7] and in assay [8] was inactive.
For `Cc1ccc(NC(=O)c2cccc(CN3CCCN(CC4CCCCC4)CC3)c2)cc1F`, the growth inhibition was 42% in assay [1] and 85% (active) in assay [4]. Also, the inhibition in assay [2] was 22%; in assay [3], -2%. For the same compound, the result in assay [5], in assay [6], in assay [7] and in assay [8] was inactive.
For the compound `CC(C)(C)OC(=O)NCc1ccc(Nc2nnc(-c3cccc(C(=O)NCc4cc(C(F)(F)F)cc(C(F)(F)F)c4)c3)o2)cc1`, the growth inhibition in assay [1] is 13%; in assay [4], 90% (active). The inhibition in assay [2] is 4%; in assay [3], 0%. Besides, the outcome in assay [5], in assay [6], in assay [7] and in assay [8] was inactive.
